C diff growth = C. difficile growth inhibitors, primary screen, HTS. Clostridium difficile clinical isolate growth, OD600, 24 h; stronger effect = lower value. growth activity, negative = inhibition, % at 16 µg/mL (by protocol). 86,000 tested, 0.25% active. AID 1259249, 2017;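 active = mean growth activity at or below -80% and every replicate also at or below -80%; inconclusive = mean at or below -80% but some replicate above -80%; inactive = mean growth activity above -80%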;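 note: 0% = DMSO wells and -100% = levofloxacin 16 µg/mL wells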
T cruzi growth-1 = T. cruzi intracellular proliferation inhibitors, primary screen, cell-based, beta-gal Tulahuen parasites, NIH3T3 host, luminescence. T. cruzi beta-gal in NIH3T3, GalScreen luminescence, 90 h. inhibition, % at 8.34 µM. 77,000 tested, 5.9% active. AID 624255, 2012;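 active = mean inhibition above about 93%, with at least 55% of replicates each passing it, limit read from the data, passing the limit was not always enough; inconclusive = only one of those two conditions holds; inactive = neither condition holds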
Pf Dd2 growth = P. falciparum Dd2 growth inhibitors, primary screen, SYBR Green fluorescence, single dose replicates | 72 h; stronger effect = lower value | 94,000 tested, 2.3% active | activity change, % at 10 µM; in the data active = activity change below about -80%; inconclusive = no clear call, values can overlap the other calls
T cruzi growth-2 = T. cruzi intracellular proliferation inhibitors, confirmation, cell-based, NIH3T3 host, beta-gal parasite, luminescence, cherry-pick. shares compounds with T cruzi growth-1. AID 651739, 2012. inhibition, % at 8.35 µM. T. cruzi beta-gal in NIH3T3, GalScreen luminescence, 90 h. 5,600 tested, 72% active;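 active = mean replicate inhibition above about 95% and at least 55% of replicates individually reaching it, limit read from the data; inconclusive = only one of the two criteria is met; inactive = neither criterion is met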
T cruzi growth-3 = inhibitors of intracellular T. cruzi replication, confirmation, NIH3T3 host cells, beta-gal parasites, cherry-pick, set 2 | T. cruzi beta-gal in NIH3T3, GalScreen luminescence, 90 h | inhibition, % at 2.09 µM | shares compounds with T cruzi growth-1 | AID 651740, 2012 | 5,600 tested, 21% active;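 active = mean inhibition above about 95%, with at least 55% of replicates also reaching it, limit read from the data; inconclusive = meets just one of the two conditions; inactive = meets neither condition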;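 note: plate controls were neutral control median for no effect and positive control median for full effect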
NIH3T3 tox = cytotoxicity in mouse NIH/3T3 fibroblasts, confirmation, cytotoxicity control for T. cruzi proliferation inhibitor project, cell-based, cherry-pick, single point; shares compounds with T cruzi growth-1; NIH/3T3 viability, CellTiter-Glo ATP luminescence, 90 h; cytotoxicity (signal decrease), % at 8.35 µM; 5,600 tested, 14% active; AID 651742, 2012;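 active = mean signal decrease across replicates above about 35% based on untreated-well scatter, with enough replicates individually passing, limit read from the data; inconclusive = no rule stated though some were filed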;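 note: 0% = median of neutral control wells and 100% = median of positive control wells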
NIH3T3 tox 2 = NIH/3T3 fibroblast cytotoxicity, confirmation, cytotoxicity control, cell-based, cherry-pick, single point, set 2 | AID 651744, 2012 | inhibition, % at 24.9 µM | 5,600 tested, 56% active | shares compounds with T cruzi growth-1 | NIH/3T3 viability, CellTiter-Glo ATP luminescence, 90 h;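 active = mean loss of cell viability signal at or above a set limit, and enough replicates individually reaching it; inconclusive = meets only the mean limit or only the replicate share; inactive = meets neither condition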;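 note: 0% = median of neutral control wells and 100% = median of positive control wells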
Active calls of the source: *; ? = inconclusive; . = no result given. The list is not random: actives were taken first. Their share in the collection is about 6.8%.

SMILES	C diff growth	T cruzi growth-1	Pf Dd2 growth	T cruzi growth-2	T cruzi growth-3	NIH3T3 tox	NIH3T3 tox 2
C[C@@H]1CN([C@@H](C)CO)C(=O)c2cc(NC(=O)CCN3CCOCC3)ccc2O[C@H]1CN(C)C(=O)Nc1ccc2c(c1)OCO2	.	-41	28	.	.	.	.
C[C@H](NC(=O)C[C@@H]1C=C[C@H](NC(=O)C2CCC2)[C@@H](CO)O1)c1ccccc1	.	-47	1	.	.	.	.
CCC(=O)N(C)C[C@@H]1Oc2cc(C#CCC3CCCC3)ccc2S(=O)(=O)N([C@@H](C)CO)C[C@H]1C	-12	129*	-56	109*	77	9	104*
COCC#Cc1ccc([C@H]2[C@H]3CN(S(=O)(=O)c4ccccc4F)CCCCN3[C@H]2CO)cc1	5	59	2	.	.	.	.
COc1ccc(S(=O)(=O)Nc2ccc3c(c2)CC(=O)N([C@H](C)CO)C[C@@H](C)[C@H](CN(C)C(=O)Nc2ccccc2)O3)cc1	-4	35	17	.	.	.	.
CCNC(=O)c1cc2c(c(-c3cccc(-c4cc5ccccc5o4)c3)n1)[C@@H](CCO)N(C(=O)NC(C)C)C2	-14	.	-76	.	.	.	.
CC(C)C[C@@H]1NC(=O)[C@H]2C[C@@H](C(=O)NCc3ccc(F)cc3)[C@@H](c3cccc(OCCO)c3)N2C1=O	-1	.	.	.	.	.	.
CN1CCN(C(=O)C[C@H]2CC[C@@H]3[C@H](COC[C@H](O)CN3S(=O)(=O)c3cccc(Cl)c3)O2)CC1	.	-18	0	.	.	.	.
N#C[C@H]1[C@@H](c2ccc(/C=C/c3ccccc3)cc2)[C@@H](CO)N1C(=O)C1CC1	3	?	41	106*	40	20	35*
C[C@@H]1CCCCO[C@@H](CN(C)S(=O)(=O)c2ccc(Cl)cc2)[C@H](C)CN([C@@H](C)CO)C(=O)c2cc(NS(=O)(=O)c3ccc(Cl)cc3)ccc2O1	5	61	1	.	.	.	.
COc1ccc(CNC(=O)C[C@@H]2C[C@H]3c4cc(NS(C)(=O)=O)ccc4O[C@H]3[C@@H](CO)O2)cc1	1	9	15	.	.	.	.
CO[C@H]1CN(C)C(=O)c2ccc(NC(=O)NC(C)C)cc2OC[C@@H](C)N(S(C)(=O)=O)C[C@@H]1C	14	.	66	.	.	.	.
O=C(Nc1cc(F)ccc1F)N1CCCCN2[C@H](CO)[C@H](c3ccc(C4=CCCCC4)cc3)[C@@H]2C1	-9	82	24	.	.	.	.
CO[C@H]1CN(C)C(=O)c2cc(NC(=O)c3nc4ccccc4s3)ccc2OC[C@H](C)N(Cc2ccncc2)C[C@H]1C	-4	90	.	.	.	.	.
C[C@@H]1CN([C@@H](C)CO)S(=O)(=O)c2ccc(C#CC3CCCCC3)cc2O[C@H]1CN(C)C(=O)Cc1ccncc1	.	?	-70	103*	78	17	103*
COc1ccc(S(=O)(=O)Nc2ccc3c(c2)C(=O)N([C@H](C)CO)C[C@@H](C)[C@H](CN(C)S(=O)(=O)c2ccc(OC)cc2)OCCCC[C@H](C)O3)cc1	-3	100*	-74	107*	62	18	5
CNC[C@H]1OCc2cn(nn2)CCCC(=O)N([C@H](C)CO)C[C@H]1C	1	?	5	59	-5	-8	0
O=C(Nc1ccc(Cl)cc1)N[C@H]1CC[C@@H](CCn2cc(-c3ccccc3F)nn2)O[C@@H]1CO	-4	56	-6	.	.	.	.
O=C(Nc1ccccc1)N1CCCCN2[C@H](CO)[C@H](c3ccc(-c4ccncc4)cc3)[C@@H]2C1	0	70	24	.	.	.	.
COc1ccc(S(=O)(=O)N(C)C[C@@H]2OCCCC[C@H](C)Oc3ccc(NS(=O)(=O)c4cccs4)cc3C(=O)N([C@H](C)CO)C[C@@H]2C)cc1	1	-8	-39	.	.	.	.
N#C[C@H]1[C@@H](c2ccc(C#CC3CCCCC3)cc2)[C@H](CO)N1C(=O)Nc1ccc(F)cc1	22	.	-52	.	.	.	.
CO[C@H]1CN(C)C(=O)c2cc(NC(=O)Nc3ccc(Cl)cc3)ccc2OC[C@H](C)NC[C@H]1C	-1	-28	-9	.	.	.	.
O=C(NC1CCCC1)N1CCCCN2[C@H](CO)[C@@H](c3ccc(-c4cccnc4)cc3)[C@H]2C1	-9	29	-19	.	.	.	.
O=C(Nc1ccccc1Cl)N1C[C@H]2[C@@H](c3ccccc31)[C@H](CO)N2Cc1ccccc1	9	100*	-9	82	8	-7	12
COc1ccc(NC(=O)Nc2ccc3c(c2)C(=O)N([C@@H](C)CO)C[C@@H](C)[C@@H](CN(C)Cc2ccc(C(F)(F)F)cc2)OCCCC[C@H](C)O3)cc1	8	75	-76	.	.	.	.
SMILES	C diff growth	T cruzi growth-1	Pf Dd2 growth	T cruzi growth-2	T cruzi growth-3	NIH3T3 tox	NIH3T3 tox 2
COc1cccc(NC(=O)N2C[C@@H](O)COC[C@@H]3O[C@@H](CC(=O)NCc4ccccc4F)CC[C@H]32)c1	-1	.	29	.	.	.	.
CC(C)CC#Cc1cnc2c(c1)C(=O)N([C@@H](C)CO)C[C@@H](C)[C@H](CN(C)Cc1ccccc1F)O2	-12	119*	-31	108*	75	6	103*
C[C@H](CO)N1C[C@H](C)[C@H](CN(C)CC2CCCCC2)OCCCC[C@H](C)Oc2ccc(NC(=O)Nc3ccccc3)cc2C1=O	21	?	-77	98*	60	13	105*
C[C@H](CO)N1C[C@H](C)[C@H](CN(C)Cc2ccc(C(=O)Nc3ccccc3N)cc2)Oc2c(NC(=O)Nc3ccc(F)cc3)cccc2C1=O	13	.	-79	.	.	.	.
O=C(C[C@H]1CC[C@@H]2[C@H](COC[C@@H](O)CN2Cc2ccc(Oc3ccccc3)cc2)O1)N1CCOCC1	.	12	-16	.	.	.	.
CCc1cnc(N2[C@@H](C#N)[C@@H](c3ccc(C4=CCCC4)cc3)[C@@H]2CO)s1	2	96*	5	105*	74	24	42*
COc1ccccc1CN1[C@H](CO)[C@@H]2c3ccccc3N(C(=O)c3ccncc3)C[C@@H]21	23	55	6	.	.	.	.
O=C(C[C@@H]1CC[C@H](NC(=O)Cc2ccccn2)[C@@H](CO)O1)NCCc1ccncc1	.	-37	17	.	.	.	.
